Assay outcomes (PubChem BioAssay)
Many of the other results were omitted from the sample, so hits are more common in it than they were.
mcGAS RapidFire: inhibitors of Mus musculus cyclic GMP-AMP synthase, initial high-throughput assay, cell-free, RapidFire MS. Q8C6L5. recombinant mouse cGAS, cGAMP by RapidFire MS. inhibition, % at 12.5 µM. 0.18% of 130,000 active;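 active = inhibition of cGAS enzyme activity at or above 60%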;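 note: enzyme stimulated by 45 bp dsDNA with ATP and GTP substrates; cGAMP share of summed cGAMP plus half ATP and half GTP signals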
Target sequence (Q8C6L5 whole entry, looked up): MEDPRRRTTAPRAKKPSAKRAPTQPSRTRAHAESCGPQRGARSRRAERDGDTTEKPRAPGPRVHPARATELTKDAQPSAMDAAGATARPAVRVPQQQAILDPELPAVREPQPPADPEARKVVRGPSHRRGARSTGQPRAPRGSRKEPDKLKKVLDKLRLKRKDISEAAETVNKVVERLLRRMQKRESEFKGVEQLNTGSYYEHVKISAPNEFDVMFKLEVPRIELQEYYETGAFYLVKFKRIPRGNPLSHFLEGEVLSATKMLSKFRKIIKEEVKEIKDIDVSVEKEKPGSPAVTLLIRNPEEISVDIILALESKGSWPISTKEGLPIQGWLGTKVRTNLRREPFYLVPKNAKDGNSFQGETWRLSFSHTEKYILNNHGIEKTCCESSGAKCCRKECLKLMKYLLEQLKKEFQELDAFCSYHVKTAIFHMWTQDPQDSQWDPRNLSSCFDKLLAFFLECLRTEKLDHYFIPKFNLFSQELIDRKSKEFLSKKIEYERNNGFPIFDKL
* marks the source's active call; other numbers are inactive results.

SMILES	mcGAS RapidFire
CC(Cn1cnc2ccccc21)C(=O)NN=Cc1ccccn1 (centres undefined)	-4
Cc1cccc(C(=O)NCc2nnc(SCC(=O)N3CCCc4ccccc43)n2-c2cccc(C(F)(F)F)c2)c1	8
CCCn1cc(CN2CCN(Cc3ccc(OC)c(C)c3)C(CCO)C2)c(C)n1 (centres undefined)	-7
CC1ON=C(c2ccco2)N(C/C=C/c2ccccc2)C1=O (centres undefined)	46
COC1O[C@@H]2O[C@]3(C)CC[C@H]4[C@H](C)CC[C@@H]([C@H]1C)[C@@]24OO3 (some centres undefined)	-3
CCN(CC)CCNc1nc2c(F)cccc2s1	-29
O=S(=O)(Nc1cccnc1)c1ccc(Br)s1	11
CC1CN(C(C)(C)CNC(=O)c2ccc(=O)[nH]n2)CC(C)O1 (centres undefined)	-3
N#Cc1ccc(/C=C2\SCCc3ccccc3C2=O)cc1	7
COC1CCN(Cc2cc(C)cc(C)c2)CC1	5
O=C(NC1CC(=O)N(Cc2ccccc2Cl)C1)c1ccsc1 (centres undefined)	-6
COC(=O)c1ccc2c(c1)C(=O)/C(=C/c1ccc(N(C)C)cc1)O2	-3
COCCNC(=O)NC(C)(C)c1cnn(C)c1	2
C=CCn1c(SC2CCCCNC2=O)nnc1C1CCS(=O)(=O)C1 (centres undefined)	2
Cc1c(S(=O)(=O)CCNC(=O)NC(C)(C)C)c2ccccc2n1Cc1ccc(F)cc1	-9
COCC1CCN(Cc2nc(C(c3ccccc3)c3ccccc3)no2)CC1	-11
C=CCn1cc(CN2CCN(Cc3ccc4c(c3)OCO4)C(=O)C2)c(C)n1	-5
Cc1nnc(NC(=O)c2ccc(S(=O)(=O)Nc3cccc(C(F)(F)F)c3)o2)s1	76*
c1ccc2c(c1)ncn1nc(CN3CCCCC3)nc21	-5
COCCN1CCN(C(=O)CCc2nnc(CCc3ccc(OC)cc3)o2)CC1	-2
CCCc1nnc2sc(-c3cc(C(C)C)[nH]n3)nn12	-29
Cc1ccccc1CC1(CO)CCCN(C(=O)CN2CCOc3ccccc3C2)C1 (centres undefined)	-9
CCn1c(O)c(C2=c3ccccc3=NC2=O)sc1=S	7
COc1cc(OC)c(C2C3=C(CCCC3=O)N=C3NN(c4ccccc4)C(=O)C32)cc1OC (centres undefined)	-9
O=C(CCc1nc2ccccc2[nH]1)N1CCc2c(ncnc2N2CCOCC2)C1	-10
SMILES	mcGAS RapidFire
CN1CCN(C)C(c2n[nH]c(=S)n2-c2ccccc2Br)C1 (centres undefined)	8
Cc1cnc(C)c(N(C)C)n1	93*
Cc1ccc(OCC2CCCN(Cc3nc(C)ccc3O)C2)cc1 (centres undefined)	10
COc1cc(C)c2c(c1C=O)Oc1c(c(C)c(O)c3c1C(O)OC3=O)OC2=O (centres undefined)	34
CCn1c(C)c(C(C)(C)C)sc1=NS(=O)(=O)c1ccc(Cl)cc1	-15
O=C1C(Cl)=C(Nc2cccc(C(F)(F)F)c2)C(=O)N1Cc1cccc(Cl)c1	-2
CC(C)CCCC(C)NC(=O)Cn1c(=O)c(=O)[nH]c2ccccc21 (centres undefined)	-3
O=c1ccn(CCOc2cc(Cl)cc(Cl)c2)c(Cl)c1	-3
N[C@@H](Cc1ccccc1)C(=O)OC1CCCC1	-4
O=C(O)CN1C(=O)C(=NN2C(=O)CSC2=S)c2ccccc21	92*
NC(=O)c1ccc(NC(=O)c2c3c(nn2C2CCS(=O)(=O)C2)CCC3)cc1 (centres undefined)	-12
Cc1ccc(-n2nc(C(C)(C)C)cc2N)c(C)c1	-2
CC(NCc1cccc(OCc2nc(CO)cs2)c1)c1ccccc1 (centres undefined)	-9
O=c1/c(=C/c2ccc(N3CCOCC3)cc2)sc2nc3cc(Br)cnc3n12	81*
O=C1C(=Cc2ccc(-c3ccccc3)cc2)CS(=O)(=O)c2ccc(F)cc21	-1
COc1ccc(OC)c(NC(=O)CNC(C)c2ccc(F)c(F)c2)c1 (centres undefined)	-8
N#Cc1ccc(Oc2ncccc2[N+](=O)[O-])c(Cl)c1	-7
O=c1c(O)c(-c2ccccc2)[nH]c2ccccc12	-10
Cc1c2cccn2cc[n+]1CC(=O)c1ccccc1	-3
Cc1cc2n(c1)CCn1c(C)ccc1-2	-2
N=C1/C(=C/c2cccs2)C(=O)N=C2SC(c3ccccc3)=NN12	45
CCN1C(=Cc2ccc3cc(C)ccc3[n+]2CC)Sc2ccccc21	11
COc1cc(-c2ccc(NN=C3C=Cc4c(S(=O)(=O)O)cc(S(=O)(=O)O)c(N)c4C3=O)c(OC)c2)ccc1NN=C1C=Cc2c(S(=O)(=O)O)cc(S(=O)(=O)O)c(N)c2C1=O	98*
O=C(C1CCOCC1)N1CCCC(CCc2cccc(F)c2)C1 (centres undefined)	-4
CC(=O)Oc1ccccc1CN1C(=O)C(C)(C)ON=C1c1ccc(C(F)(F)F)cc1	-13
SMILES	mcGAS RapidFire
O=c1oc2c(O)c(O)cc3c(=O)oc4c(O)c(O)cc1c4c23	93*
O=C(c1cccc2ccccc12)c1nc2c(n1O)CCCC2	-5
COc1cccc(-c2ccc3c(c2)N(Cc2ccc(F)cc2)C(=O)C(C)S3)c1 (centres undefined)	-10
O=C(C1CC1c1ccc(Cl)c(Cl)c1)N1CCCn2ncnc21 (centres undefined)	96*
Oc1ccc2ccccc2c1SSc1c(O)ccc2ccccc12	66*
Cc1nnc(NC(=O)c2cccc(C(=O)O)c2)s1	2
CN(C)C(=O)c1ccc(Cn2cc(C(=O)NCc3cccc(C(F)(F)F)c3)sc2=O)cc1	-12
C=c1ccc2cc(=C3N=C(c4cccnc4)ON3)c(=O)[nH]c2c1	4
CN1C(=O)CC(C(=O)Nc2ccccc2)SC1=Nc1ccc(Cl)c(C(F)(F)F)c1 (centres undefined)	-7
CC(C)c1nc(NC(=O)CS(=O)(=O)C2CCCC2)n(C)n1	-3
CSc1ccc(CN2C(=O)C(C)ON=C2c2ccc(F)cc2)cc1 (centres undefined)	-7
O=C(O)C=Cc1ccc([N+](=O)[O-])o1	2
FC(F)Oc1ccc(Br)cc1C=C1CCC=C1N1CCOCC1	-8
COc1cccc(C=CC(=O)c2ccc(Cl)c(Cl)c2)c1OC	9
Cc1ccc(OCC(=O)NC2CCc3cnn(C(C)C)c3C2)cc1C (centres undefined)	-8
Cc1ccc(C2=N/C(=C\C=C\c3ccccc3)C(=O)O2)cc1	32
CC1Sc2ccc(-c3ccco3)cc2N(Cc2ccccc2Cl)C1=O (centres undefined)	69*
CCN1C(=CC=Cc2sc3ccccc3[n+]2CC)Sc2ccccc21	70*
O=C(c1c[nH]c(=O)c(Cl)c1)N1CCOC(COc2cccc(C(F)(F)F)c2)C1 (centres undefined)	-6
CC(C)Cc1cc(-c2nn3c(-c4cnccn4)nnc3s2)n[nH]1	88*
CC1=C(c2ccccc2)[N+](=O)C(C)(c2ccc(Br)cc2)N1[O-] (centres undefined)	73*
Cc1ccc2n1CCn1cc(-c3ccccc3)cc1-2	77*
O=C(COc1ccc(Cl)c2ccccc12)Nc1ncccc1O	95*
COC(=O)C1CCCCN1C(=O)CCc1nnc(CCc2ccc(OC)cc2)o1 (centres undefined)	-12
CCn1cc(C(=O)O)c(=O)c2cc3c(cc21)OCO3	-9
O=c1cc(-c2cc(O)c(O)c(O)c2)oc2cc(O)cc(O)c12	3
CN(C)c1cccc(C(NC(=O)c2ccc(C(F)(F)F)c(F)c2)c2ccc(S(C)(=O)=O)cc2)c1 (centres undefined)	5
Cc1cc(O)c(C=O)c2c1C(=O)Oc1c(C)c(O)c3c(c1O2)C(O)OC3=O (centres undefined)	85*
